This test deals with Torsin-1A (Homo sapiens) (UniProt O14656). The test is described as follows: torsin A mutant lysate binding on microarrays – cell lysate, small-molecule microarray, COS7 lysate, 635/667 nm fluorescence, primary screen (AID 1150).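 Also: score pools 667 nm emission and signal to noise measuring lysate protein binding.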 The following applies: COS7 hTOR1A mutant lysate, 635 nm fluorescence, higher = more signal.
Torsin-1A (Homo sapiens), sequence (O14656 whole entry, looked up): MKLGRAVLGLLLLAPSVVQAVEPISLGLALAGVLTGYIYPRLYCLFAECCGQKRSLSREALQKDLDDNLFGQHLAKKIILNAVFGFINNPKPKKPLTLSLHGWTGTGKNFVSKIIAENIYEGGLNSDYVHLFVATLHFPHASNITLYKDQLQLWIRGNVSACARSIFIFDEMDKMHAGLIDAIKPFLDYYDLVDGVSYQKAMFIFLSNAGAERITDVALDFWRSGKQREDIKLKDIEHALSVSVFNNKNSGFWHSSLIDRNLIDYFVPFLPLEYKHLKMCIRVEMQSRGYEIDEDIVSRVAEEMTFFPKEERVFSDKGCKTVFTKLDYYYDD
As to `CN(C)C(=O)[C@@]1(Cc2ccccc2)COC(c2ccc(OCCCO)cc2)=N1`, the composite z-score is -0.22. The same measure for `CO[C@H]1O[C@H](CO)[C@@H](OC(=O)CCc2ccccc2)[C@H](OC(=O)c2cc3ccccc3[nH]2)[C@H]1OC(=O)c1cc2ccccc2[nH]1`: 0.913; for `CN1C(=O)C2C=CC(C(O)c3cc(C(F)(F)F)cc(C(F)(F)F)c3)N(Nc3ccccc3)C2C1=O` (stereo unspecified): 1.13; for `COCCOC(=O)N1C(=O)[C@@]2(c3cc(C#CCCO)ccc31)[C@H](C(N)=O)[C@H]1C(=O)O[C@H](c3ccccc3)[C@H](c3ccccc3)N1[C@@H]2c1ccc(OCCO)cc1`: 0.684. With `COCCOC(=O)N1C(=O)[C@@]2(c3cc(C#Cc4ccc(OC)cc4)ccc31)[C@H](C(=O)NC[C@H](O)c1ccccc1)[C@H]1C(=O)O[C@H](c3ccccc3)[C@H](c3ccccc3)N1[C@@H]2c1ccc(OCCO)cc1` the figure was 0.963; with `COCCOC(=O)N1C(=O)[C@@]2(c3cc(C#CCNC(N)=O)ccc31)[C@H](c1ccc(OCCO)cc1)N1[C@H](c3ccccc3)[C@H](c3ccccc3)OC(=O)[C@H]1[C@@H]2C(N)=O`, 0.406. The same measure for `CC(=O)NCCCC[C@@H]1NC(=O)[C@H]2C[C@@H](C(=O)NCCCCCNC(=O)CS)[C@@H](c3cccc(OCCO)c3)N2C1=O`: 0.092. In the case of `O=C1O[C@H](c2ccccc2)[C@H](c2ccccc2)N2[C@H]1[C@@H](C(=O)N1CCCCCCC1)[C@]1(C(=O)Nc3ccc(C#CC4(O)CCCCCC4)cc31)[C@H]2c1ccccc1OCCO`, the composite z-score was found to be 3.55. The same measure for `COCCCNC(=O)[C@@]1(c2ccc([N+](=O)[O-])cc2)CC(=O)N(CC23CC4CC(CC(C4)C2)C3)[C@@H]1c1ccc(CO)cc1I`: 0.0661; for `COc1ccc(C#Cc2ccc3c(c2)[C@]2(C(=O)N3)[C@H](C(=O)N3CCCCCCC3)[C@H]3C(=O)O[C@H](c4ccccc4)[C@H](c4ccccc4)N3[C@@H]2c2ccc(O)cc2)cc1`: 1.42; for `C=C(/C(=C/C[C@H](OC(=O)c1ccncc1)c1cccc(OCCO)c1)c1cnc2ccccc2c1)C(C)C`: -0.22. With `CCCCCCCCCCC(O)C1C=CC2C(=O)N(C)C(=O)C2N1Nc1cc(OC)c(OC)c(OC)c1` (stereo unspecified) the figure was 0.0777; with `Nc1cc(Br)ccc1C(=O)O`, 0.474. With `CN(C)C(=O)[C@]1(CCS(=O)(=O)c2ccccc2)N=C(c2ccc(OCCCO)cc2)O[C@@H]1c1ccccc1` the figure was 0.831; with `O=C1N(CCS(=O)(=O)c2ccccc2)Cc2ccccc2[C@@H]2OC(c3ccc(OCCCO)cc3)=N[C@]12CCS(=O)(=O)c1ccccc1`, 1.51.

The compound `COc1ccc([Si](C)(C)[C@H]2[C@H](CC(=O)N3Cc4ccccc4C[C@H]3CO)O[C@@]3(C(=O)N(Cc4ccc(N5C(=O)c6cccc7cccc5c67)cc4)c4ccccc43)[C@@H]2C)cc1` registered a composite z-score of 0.837. `COCC1=C2[C@@H](CCc3ccccc3)OB(O)C[C@@H]2[C@@H]2C(=O)N(C)C(=O)[C@@H]2C1`: the composite z-score is -0.0933. With `CC(C)OC(=O)CC(=O)CC(O)c1ccc([N+](=O)[O-])cc1` (stereo unspecified) the figure was 0.113; with `CC(C)C(=C=CC[C@@H](O)c1cccc(OCCO)c1)C[C@@H](O)c1ccccn1`, 0.405; with `C=CCC(OC(C)=O)[C@@H]1[C@@H](N(Cc2cccc3ccccc23)C(=O)c2cccc3ccccc23)c2cc(OCCCO)ccc2N1C(=O)c1ccc2ccccc2c1` (stereo partly specified), -0.252. With `CC(=O)N1CC(C(O)C2C=CC3C(=O)NC(=O)C3N2Nc2ccc(Cl)cc2Cl)c2ccccc21` (stereo unspecified) the figure was 0.545. With `COC(=O)[C@@]1(Cc2ccc(F)cc2)[C@H]2c3cc(C(=O)N(C)C)n(Cc4c(CO)[nH]cc(C)c4=O)c3C[C@H]2CN1C(=O)c1ccccc1` the figure was -0.134; with `CC(C)[C@H]1NC(=O)[C@@]23C(=O)N[C@@H](Cc4ccccc4)C2[C@H](C)[C@@]2(C)O[C@H]2C3/C=C/CCC/C=C/CNC(=O)[C@H](Cc2ccccc2)NC1=O` (stereo partly specified), 0.671; with `CCOC(=O)C[C@H]1[C@H](OC(=O)c2ccccc2-c2ccccc2)[C@@H](NC(=O)c2ccccc2)c2cc(OCCCO)ccc2N1C(=O)c1ccccc1`, 0.261. On to `COC(=O)[C@@]1(Cc2ccccc2CN=[N+]=[N-])N=C(c2ccc(OCCCO)cc2)O[C@H]1c1ccccc1`, for which the composite z-score was 0.925.

As to `C=C(COC)C(=O)CC[C@@H](OC(=O)c1cccnc1)c1ccccc1OCCO`, the composite z-score amounted to 1.14. The same measure for `CC1CC/C=C\[C@H]2OC34C=CCN(CCN5CCOCC5)C(=O)[C@H]3N(C(C)CO)C(=O)[C@@H]4C2C(=O)O1` (stereo partly specified): -1.58; for `[N-]=[N+]=NCc1ccccc1[C@H]1OC(c2ccc(OCCCO)cc2)=N[C@@]1(CCS(=O)(=O)c1ccccc1)C(=O)NCc1ccccc1`: 0.563; for `COc1ccc([Si](C)(C)[C@H]2[C@H](CCO)O[C@@]3(C(=O)N(Cc4ccc(N5C(=O)c6ccccc6Oc6ccccc65)cc4)c4ccccc43)[C@@H]2C)cc1`: -0.889.

Turning to `O=C(NCC(O)CO)[C@@]1(CCS(=O)(=O)c2ccccc2)COC(c2ccc(OCCCO)cc2)=N1` (stereo partly specified), the composite z-score is 1.91. With `C=CCC(OC(C)=O)[C@@H]1[C@@H](N(Cc2cccc3ccccc23)C(=O)Cc2ccc(F)cc2)c2cc(OCCCO)ccc2N1C(=O)c1ccc(-c2ccccc2)cc1` (stereo partly specified) the figure was 0.102; with `C=CCNC(=O)[C@@H]1[C@H]2C(=O)O[C@H](c3ccccc3)[C@H](c3ccccc3)N2[C@H](c2ccc(O)cc2)[C@@]12C(=O)N(C(=O)OCCOC)c1ccc(C#CCCO)cc12`, 0.235.

Compound `C=CCNC(=O)[C@@H]1[C@H]2C(=O)O[C@H](c3ccccc3)[C@H](c3ccccc3)N2[C@H](c2ccc(OCCO)cc2)[C@@]12C(=O)N(C(=O)OCCOC)c1ccc(C#CCCO)cc12` had a composite z-score of 0.582. The same measure for `C=CCOC(=O)[C@H]1[C@@H]2C(=O)O[C@@H](c3ccccc3)[C@@H](c3ccccc3)N2[C@@H](c2ccc(OCCOC(=O)[C@H]3C[C@H]4C(=O)N[C@@H](CCCCNC(C)=O)C(=O)N4[C@H]3c3cccc(OCCO)c3)cc2)[C@]12C(=O)Nc1ccc(I)cc12`: 0.763; for `COCCOC(=O)N1C(=O)[C@@]2(c3cc(C#CC4=CCCCC4)ccc31)[C@H](c1ccc(O)cc1)N1[C@H](c3ccccc3)[C@H](c3ccccc3)OC(=O)[C@H]1[C@@H]2C(=O)NC[C@H](O)c1ccccc1`: 1.29. With `CN1C(=O)C2C=CC(C(O)c3ccc(I)cc3)N(Nc3ccccc3)C2C1=O` (stereo unspecified) the figure was 0.696.

These data come from PubChem BioAssay.
